Data as given in the supplement of paper PMC11732987, “Enantioselective OTUD7B fragment discovery through chemoproteomics screening and high-throughput optimisation” (Communications Chemistry, 2025).

Columns and labels:
Experiment in all cases: log2 ratio of Biotin-Ahx-Ub-VS probe labelling (fragment/DMSO); higher = less target engagement (more negative = stronger competition), active = hit call of the paper (q ≤ 0.05, log2 ratio ≤ -1)
Conditions in all cases: compound concentration: 200 uM; treatment time: 3 h
USP34 = USP34 (UniProt Q70CQ2)
USP34, sequence (Q70CQ2 whole entry, the tested form may be a part): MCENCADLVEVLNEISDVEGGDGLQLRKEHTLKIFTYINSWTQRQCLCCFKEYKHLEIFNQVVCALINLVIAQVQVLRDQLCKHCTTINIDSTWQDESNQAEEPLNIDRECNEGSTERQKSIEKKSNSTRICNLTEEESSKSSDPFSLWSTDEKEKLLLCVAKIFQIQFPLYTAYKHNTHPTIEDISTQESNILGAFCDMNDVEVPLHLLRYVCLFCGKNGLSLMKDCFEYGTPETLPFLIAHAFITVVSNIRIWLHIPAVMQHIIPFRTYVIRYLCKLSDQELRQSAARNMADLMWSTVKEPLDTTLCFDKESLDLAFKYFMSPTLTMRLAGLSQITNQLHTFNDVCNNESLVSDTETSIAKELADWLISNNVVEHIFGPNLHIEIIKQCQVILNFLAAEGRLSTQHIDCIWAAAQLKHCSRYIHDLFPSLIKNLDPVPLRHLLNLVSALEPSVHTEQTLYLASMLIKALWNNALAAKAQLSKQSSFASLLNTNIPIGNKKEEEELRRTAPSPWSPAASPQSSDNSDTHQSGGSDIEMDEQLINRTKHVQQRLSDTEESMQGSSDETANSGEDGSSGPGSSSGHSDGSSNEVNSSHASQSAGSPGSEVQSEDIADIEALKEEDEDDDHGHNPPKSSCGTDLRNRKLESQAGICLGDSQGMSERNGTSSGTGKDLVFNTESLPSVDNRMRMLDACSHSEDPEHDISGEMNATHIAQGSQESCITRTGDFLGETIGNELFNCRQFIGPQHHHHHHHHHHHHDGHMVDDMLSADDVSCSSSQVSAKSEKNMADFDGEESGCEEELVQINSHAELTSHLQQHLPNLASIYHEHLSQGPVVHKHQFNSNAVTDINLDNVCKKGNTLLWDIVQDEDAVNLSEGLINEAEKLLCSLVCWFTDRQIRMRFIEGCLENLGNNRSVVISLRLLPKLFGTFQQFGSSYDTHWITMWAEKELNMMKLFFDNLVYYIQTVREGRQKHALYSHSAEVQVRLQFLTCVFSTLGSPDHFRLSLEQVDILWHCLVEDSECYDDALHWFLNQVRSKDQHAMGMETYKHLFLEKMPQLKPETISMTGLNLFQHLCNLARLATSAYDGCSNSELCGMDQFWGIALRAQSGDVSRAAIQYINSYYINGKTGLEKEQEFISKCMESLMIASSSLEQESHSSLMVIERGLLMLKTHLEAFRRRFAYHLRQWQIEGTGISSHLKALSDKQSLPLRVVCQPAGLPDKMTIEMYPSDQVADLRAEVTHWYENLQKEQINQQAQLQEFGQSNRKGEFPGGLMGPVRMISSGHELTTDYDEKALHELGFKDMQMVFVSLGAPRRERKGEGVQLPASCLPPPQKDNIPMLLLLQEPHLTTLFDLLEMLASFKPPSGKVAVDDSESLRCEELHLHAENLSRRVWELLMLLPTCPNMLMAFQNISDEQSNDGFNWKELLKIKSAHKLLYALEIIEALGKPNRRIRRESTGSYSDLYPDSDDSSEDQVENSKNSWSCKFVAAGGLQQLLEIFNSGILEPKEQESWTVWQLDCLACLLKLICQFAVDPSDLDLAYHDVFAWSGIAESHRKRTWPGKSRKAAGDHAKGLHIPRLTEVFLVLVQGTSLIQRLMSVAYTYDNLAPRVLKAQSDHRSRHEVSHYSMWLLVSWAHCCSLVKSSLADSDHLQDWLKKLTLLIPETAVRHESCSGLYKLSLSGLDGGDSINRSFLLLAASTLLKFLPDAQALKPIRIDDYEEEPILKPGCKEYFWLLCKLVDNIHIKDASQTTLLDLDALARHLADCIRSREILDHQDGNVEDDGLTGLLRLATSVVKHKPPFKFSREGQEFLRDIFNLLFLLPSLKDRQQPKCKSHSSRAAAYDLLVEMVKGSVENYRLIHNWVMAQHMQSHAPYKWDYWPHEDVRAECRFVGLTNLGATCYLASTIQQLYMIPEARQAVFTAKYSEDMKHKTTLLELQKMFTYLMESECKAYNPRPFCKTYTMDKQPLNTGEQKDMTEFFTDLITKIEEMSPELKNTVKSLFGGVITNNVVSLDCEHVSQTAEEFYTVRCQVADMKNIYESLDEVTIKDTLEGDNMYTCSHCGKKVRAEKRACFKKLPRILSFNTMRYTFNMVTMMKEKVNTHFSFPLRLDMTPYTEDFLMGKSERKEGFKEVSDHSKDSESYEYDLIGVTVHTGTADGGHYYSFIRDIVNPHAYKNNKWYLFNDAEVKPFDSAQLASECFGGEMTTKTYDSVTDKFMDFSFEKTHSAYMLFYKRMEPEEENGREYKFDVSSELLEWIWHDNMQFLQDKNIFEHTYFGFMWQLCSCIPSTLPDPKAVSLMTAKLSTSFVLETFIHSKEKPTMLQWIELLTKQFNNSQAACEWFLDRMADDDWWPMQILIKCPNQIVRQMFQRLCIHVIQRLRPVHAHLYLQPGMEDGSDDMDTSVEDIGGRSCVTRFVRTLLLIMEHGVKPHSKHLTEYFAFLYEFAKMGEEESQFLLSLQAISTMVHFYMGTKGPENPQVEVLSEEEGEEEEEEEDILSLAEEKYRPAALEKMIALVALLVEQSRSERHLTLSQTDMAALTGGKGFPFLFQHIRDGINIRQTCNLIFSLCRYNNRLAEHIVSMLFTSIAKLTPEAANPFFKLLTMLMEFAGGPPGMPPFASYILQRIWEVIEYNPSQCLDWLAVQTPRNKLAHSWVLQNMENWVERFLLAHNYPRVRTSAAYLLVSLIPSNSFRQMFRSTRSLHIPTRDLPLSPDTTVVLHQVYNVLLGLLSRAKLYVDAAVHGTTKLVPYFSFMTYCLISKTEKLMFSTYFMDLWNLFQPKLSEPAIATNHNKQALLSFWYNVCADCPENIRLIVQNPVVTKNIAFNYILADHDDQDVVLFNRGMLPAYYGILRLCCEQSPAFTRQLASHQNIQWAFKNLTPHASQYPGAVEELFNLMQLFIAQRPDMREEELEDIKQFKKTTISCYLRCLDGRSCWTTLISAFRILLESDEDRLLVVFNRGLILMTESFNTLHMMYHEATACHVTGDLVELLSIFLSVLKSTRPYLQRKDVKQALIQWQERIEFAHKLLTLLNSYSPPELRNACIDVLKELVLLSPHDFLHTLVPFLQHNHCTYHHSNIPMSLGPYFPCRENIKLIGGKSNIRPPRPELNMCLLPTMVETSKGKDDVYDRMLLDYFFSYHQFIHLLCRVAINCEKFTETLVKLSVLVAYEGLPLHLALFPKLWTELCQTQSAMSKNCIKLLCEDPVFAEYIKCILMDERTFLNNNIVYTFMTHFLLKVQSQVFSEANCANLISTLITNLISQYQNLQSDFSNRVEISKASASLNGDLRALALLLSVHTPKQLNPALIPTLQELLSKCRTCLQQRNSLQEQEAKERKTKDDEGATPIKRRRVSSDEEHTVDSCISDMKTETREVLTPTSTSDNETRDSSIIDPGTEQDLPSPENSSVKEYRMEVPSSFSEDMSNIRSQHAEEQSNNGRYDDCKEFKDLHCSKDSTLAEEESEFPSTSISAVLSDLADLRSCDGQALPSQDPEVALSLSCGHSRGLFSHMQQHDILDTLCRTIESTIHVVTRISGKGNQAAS
Procedure, shortened: (§1)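 Average log2 ratios of fragment over vehicle were obtained by unpaired t-test from global-median-normalised Spectronaut label-free quantities. Proteins with ≥2 unique peptides were included. HEK293T lysate (495 µg per sample) was treated in triplicate with fragment at 200 µM or vehicle for 3 h, then with Biotin-Ahx-Ub-VS at 0.5 µM final for 1 h, and labelled DUBs were NeutrAvidin-enriched and run by diaPASEF LC-MS/MS.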

USP36 = biological target: T1, USP36 (UniProt Q9P275)
T1 sequence (whole entry): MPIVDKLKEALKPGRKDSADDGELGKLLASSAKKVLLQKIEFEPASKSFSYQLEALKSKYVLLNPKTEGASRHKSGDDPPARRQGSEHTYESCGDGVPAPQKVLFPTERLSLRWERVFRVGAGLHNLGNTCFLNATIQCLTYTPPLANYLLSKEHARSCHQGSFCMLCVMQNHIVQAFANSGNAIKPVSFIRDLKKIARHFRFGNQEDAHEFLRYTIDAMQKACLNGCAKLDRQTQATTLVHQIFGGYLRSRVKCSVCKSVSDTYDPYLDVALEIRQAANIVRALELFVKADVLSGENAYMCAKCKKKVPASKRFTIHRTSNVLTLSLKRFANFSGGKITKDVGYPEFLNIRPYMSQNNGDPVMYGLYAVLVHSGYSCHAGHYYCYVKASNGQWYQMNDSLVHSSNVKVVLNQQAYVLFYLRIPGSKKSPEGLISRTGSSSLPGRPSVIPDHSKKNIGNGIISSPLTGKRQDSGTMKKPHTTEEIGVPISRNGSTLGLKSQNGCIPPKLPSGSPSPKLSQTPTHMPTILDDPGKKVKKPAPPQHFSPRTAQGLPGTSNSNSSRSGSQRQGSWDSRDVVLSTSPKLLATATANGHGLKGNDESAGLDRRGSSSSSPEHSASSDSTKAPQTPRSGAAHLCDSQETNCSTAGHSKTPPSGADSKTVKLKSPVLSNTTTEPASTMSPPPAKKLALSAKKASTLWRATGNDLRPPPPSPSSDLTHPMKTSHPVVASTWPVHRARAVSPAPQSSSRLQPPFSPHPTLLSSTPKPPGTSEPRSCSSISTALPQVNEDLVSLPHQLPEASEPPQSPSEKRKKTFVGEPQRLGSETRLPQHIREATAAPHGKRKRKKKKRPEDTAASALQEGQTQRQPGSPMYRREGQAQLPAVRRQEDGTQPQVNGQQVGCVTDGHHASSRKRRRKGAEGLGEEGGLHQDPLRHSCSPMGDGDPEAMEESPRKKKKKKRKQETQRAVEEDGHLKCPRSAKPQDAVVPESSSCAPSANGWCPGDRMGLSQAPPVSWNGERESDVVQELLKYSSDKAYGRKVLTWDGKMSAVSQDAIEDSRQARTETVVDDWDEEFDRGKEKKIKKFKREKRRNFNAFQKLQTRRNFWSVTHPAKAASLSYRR
Procedure, shortened: as §1

USP38 = biological target: T2, USP38 (UniProt Q8NB14)
T2 sequence (whole entry): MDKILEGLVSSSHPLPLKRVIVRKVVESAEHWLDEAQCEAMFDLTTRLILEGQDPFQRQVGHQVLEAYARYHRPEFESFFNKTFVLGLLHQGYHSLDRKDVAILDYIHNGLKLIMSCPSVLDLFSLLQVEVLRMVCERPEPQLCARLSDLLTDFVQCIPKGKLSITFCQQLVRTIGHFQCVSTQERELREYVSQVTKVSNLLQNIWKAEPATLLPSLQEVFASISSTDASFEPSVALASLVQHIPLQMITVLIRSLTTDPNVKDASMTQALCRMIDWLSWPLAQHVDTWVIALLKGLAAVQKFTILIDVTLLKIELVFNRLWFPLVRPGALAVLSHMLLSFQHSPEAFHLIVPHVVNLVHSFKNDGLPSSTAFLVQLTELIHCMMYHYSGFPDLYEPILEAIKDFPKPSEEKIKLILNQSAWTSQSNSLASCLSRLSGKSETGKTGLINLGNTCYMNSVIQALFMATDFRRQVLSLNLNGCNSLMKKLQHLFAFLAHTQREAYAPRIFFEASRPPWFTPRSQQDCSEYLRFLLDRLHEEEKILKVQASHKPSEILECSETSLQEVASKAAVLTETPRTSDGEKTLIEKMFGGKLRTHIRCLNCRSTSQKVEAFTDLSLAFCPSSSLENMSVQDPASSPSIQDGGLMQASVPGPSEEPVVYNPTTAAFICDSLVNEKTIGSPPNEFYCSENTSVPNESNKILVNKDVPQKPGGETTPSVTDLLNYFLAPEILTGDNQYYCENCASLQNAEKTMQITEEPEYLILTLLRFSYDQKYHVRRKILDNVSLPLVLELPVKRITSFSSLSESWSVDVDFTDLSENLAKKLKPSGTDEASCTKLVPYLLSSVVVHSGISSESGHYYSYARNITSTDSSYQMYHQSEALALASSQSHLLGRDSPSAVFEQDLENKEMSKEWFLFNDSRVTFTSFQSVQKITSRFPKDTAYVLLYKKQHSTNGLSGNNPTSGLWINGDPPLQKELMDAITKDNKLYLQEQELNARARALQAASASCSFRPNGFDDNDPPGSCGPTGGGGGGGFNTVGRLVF
Procedure, shortened: as §1

USP39 = biological target: T3, USP39 (UniProt Q53GS9)
T3 sequence (whole entry): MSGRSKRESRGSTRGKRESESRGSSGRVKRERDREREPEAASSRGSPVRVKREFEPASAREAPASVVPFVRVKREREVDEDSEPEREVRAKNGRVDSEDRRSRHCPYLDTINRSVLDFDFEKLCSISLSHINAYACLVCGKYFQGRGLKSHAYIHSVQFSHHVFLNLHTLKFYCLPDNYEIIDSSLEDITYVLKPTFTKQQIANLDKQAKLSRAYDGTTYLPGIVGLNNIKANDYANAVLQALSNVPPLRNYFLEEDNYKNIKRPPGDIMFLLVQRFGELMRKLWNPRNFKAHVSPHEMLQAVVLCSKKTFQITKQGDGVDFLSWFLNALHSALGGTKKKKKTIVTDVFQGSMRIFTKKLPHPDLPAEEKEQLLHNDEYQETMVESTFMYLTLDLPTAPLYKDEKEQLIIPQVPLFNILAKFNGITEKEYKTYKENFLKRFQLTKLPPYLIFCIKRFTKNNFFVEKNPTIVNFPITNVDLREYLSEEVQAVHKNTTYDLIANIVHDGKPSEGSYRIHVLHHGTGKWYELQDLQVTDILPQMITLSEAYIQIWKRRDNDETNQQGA
Procedure, shortened: as §1

USP4 = biological target: T4, USP4 (UniProt Q13107)
T4 sequence (whole entry): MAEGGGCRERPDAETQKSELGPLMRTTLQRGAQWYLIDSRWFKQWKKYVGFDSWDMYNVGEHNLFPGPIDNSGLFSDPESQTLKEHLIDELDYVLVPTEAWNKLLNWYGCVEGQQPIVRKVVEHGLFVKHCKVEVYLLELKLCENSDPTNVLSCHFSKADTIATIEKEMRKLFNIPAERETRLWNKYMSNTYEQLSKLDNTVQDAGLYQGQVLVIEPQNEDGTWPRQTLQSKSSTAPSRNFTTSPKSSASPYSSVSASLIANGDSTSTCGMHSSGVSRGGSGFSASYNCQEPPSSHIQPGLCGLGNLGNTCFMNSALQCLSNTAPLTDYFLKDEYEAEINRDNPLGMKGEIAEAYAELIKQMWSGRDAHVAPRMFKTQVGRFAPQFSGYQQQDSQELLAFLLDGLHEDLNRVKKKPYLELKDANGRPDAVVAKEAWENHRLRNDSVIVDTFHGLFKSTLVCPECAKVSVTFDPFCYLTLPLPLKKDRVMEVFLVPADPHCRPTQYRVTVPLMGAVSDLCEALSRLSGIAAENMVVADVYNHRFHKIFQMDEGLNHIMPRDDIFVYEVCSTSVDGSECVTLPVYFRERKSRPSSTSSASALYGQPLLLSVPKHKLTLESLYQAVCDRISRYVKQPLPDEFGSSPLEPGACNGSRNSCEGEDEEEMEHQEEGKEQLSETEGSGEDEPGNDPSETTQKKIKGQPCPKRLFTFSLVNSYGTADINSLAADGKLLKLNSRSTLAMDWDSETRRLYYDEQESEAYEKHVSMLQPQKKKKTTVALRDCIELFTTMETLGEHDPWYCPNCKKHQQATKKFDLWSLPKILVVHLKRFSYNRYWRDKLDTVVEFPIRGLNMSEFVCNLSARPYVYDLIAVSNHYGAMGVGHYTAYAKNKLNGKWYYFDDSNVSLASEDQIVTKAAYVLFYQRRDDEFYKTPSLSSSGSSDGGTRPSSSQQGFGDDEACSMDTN
Procedure, shortened: as §1

Measured: log2 ratio of Biotin-Ahx-Ub-VS probe labelling

O=C(CCl)NCCc1ccc2c(c1)OCCO2
inactive: USP34 -0.523 | USP36 -0.0707 | USP38 -0.0664 | USP39 -0.16 | USP4 -0.295
